Screening data as filed in PubChem BioAssay.
DAX1 inh-1 – inhibitors of human orphan nuclear receptor DAX1 (NR0B1); inhibition, % at 6.75 µM; 0.99% of 340,000 active; HEK293 Gal4-DAX1 luciferase reporter, luminescence;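 active = inhibition above the mean over all tested compounds plus 3 SD, cut at about 4.2% in these data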;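 note: 0% = DAX1-transfected cells with DMSO and 100% = empty-vector control cells with DMSO; inhibition shows as a rise in luminescence from relieved DAX1 repression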
Target sequence (P51843 207-470 limits assumed): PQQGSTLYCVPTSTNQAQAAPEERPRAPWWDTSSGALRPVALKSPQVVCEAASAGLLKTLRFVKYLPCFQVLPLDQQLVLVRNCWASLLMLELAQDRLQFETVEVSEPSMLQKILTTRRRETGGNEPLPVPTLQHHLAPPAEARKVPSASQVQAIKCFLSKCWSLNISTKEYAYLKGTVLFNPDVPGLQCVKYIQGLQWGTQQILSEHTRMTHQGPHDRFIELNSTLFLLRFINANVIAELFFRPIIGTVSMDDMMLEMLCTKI
hcDAF-12 act – activates DAF-12 receptor from parasite H. contortus; 1.4% of 370,000 active; HEK293 hcDAF-12 lit1-tk-luc reporter, luminescence; 0% DMSO, 100% Δ7-dafachronic acid; activation, % at 6.8 µM;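 active = activation above the mean of all tested compounds plus 3 SD, cut at about 5.5% in these data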;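 note: 100% = response to 3 µM Δ7-dafachronic acid high control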
hgDAF12 agonist – hgDAF-12 agonism, primary luciferase screen; 1.8% of 370,000 active; activation, % at 6.8 µM; HEK293 GAL4-hgDAF12 UAS-luciferase reporter, agonist luminescence; normalized to butyrate control;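 active = activation above a cutoff set at the mean of all screened compounds plus 3 SD, cut at about 10% in these data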;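 note: 0% = DMSO wells and 100% = sodium butyrate wells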
ssDAF-12 act – S. stercoralis DAF-12 activation, primary screen; HEK293 ssDAF-12/GRIP1 lit1-tk-luc reporter, luminescence; % of 3 µM dafachronic acid response; AID 652126; activation, % at 6.8 µM; 1% of 370,000 active;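 active = activation above the mean over all tested compounds plus 3 SD, cut at about 0.9% in these data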;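 note: 0% = DMSO-only wells and 100% = 3 µM delta7-dafachronic acid wells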
DAX1 inh-2 – inhibitors of DAX1 repression of SF-1 activated StAR promoter; HEK293T StAR-luciferase reporter, SF-1/DAX-1 repression relief; inhibition, % at 6.8 µM; 1.1% of 370,000 active; AID 652010;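 active = inhibition above the mean over all tested compounds plus 3 SD, cut at about 3.6% in these data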;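 note: 0% = DAX-1 cells with DMSO and 100% = cells lacking DAX-1 with DMSO; higher inhibition means more luminescence from relief of DAX-1 repression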
LXRb hcDAF ctr – counter-screen for hcDAF-12 agonists: agonists of human LXR-beta. shares compounds with hcDAF-12 act. HEK293 Gal4-LXR tk-luc reporter, luminescence, 24 h; normalized: DMSO 0%, positive control 100%. activation, % at 6.8 µM. 3,400 tested, under 10 active;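 active = mean percent activation of the reporter above a cutoff set as the average over tested compounds plus their standard deviation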
hcDAF12 conf – hcDAF-12 agonism, confirmation assay | shares compounds with hcDAF-12 act | HEK293 hcDAF-12 lit1-tk-luc reporter, luminescence; % of Δ7-dafachronic acid response | activation, % at 6.8 µM | 61% of 3,400 active | AID 743032;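 active = mean activation across triplicate tests above the threshold derived from the earlier primary screen, cut at about 5.5% in these data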;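 note: 0% = DMSO only wells and 100% = 3 µM Δ7-dafachronic acid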
Active calls of the source: *. Hits are enriched below; roughly 4.1% of the tested compounds scored in any of these assays.

Cc1nc(NC(=O)C(C)(C)C)sc1-c1csc(N)n1 was read as DAX1 inh-1 0, hcDAF-12 act -1, hgDAF12 agonist -1, ssDAF-12 act -2 and DAX1 inh-2 0.
Cc1ccc(S(=O)(=O)Nc2cc3c(C(=O)O)c(C)oc3c3ccccc23)c(C)c1 was read as DAX1 inh-1 2, hcDAF-12 act 1, hgDAF12 agonist -2, ssDAF-12 act 0 and DAX1 inh-2 0.
Screening C=CCN=C1NC(c2cccc(F)c2)C(C(=O)OC)=C(C)N1Cc1cccc(C(F)(F)F)c1 (centres undefined) returned hcDAF-12 act -2, hgDAF12 agonist -3, ssDAF-12 act -1 and DAX1 inh-2 0.
`COc1cc(/C=C2\C(=O)N(C)C(=S)N2C)ccc1O` gave DAX1 inh-1 0, hcDAF-12 act -2, hgDAF12 agonist 1, ssDAF-12 act -1 and DAX1 inh-2 0.
For O=c1c2ccccc2cnn1-c1ccc(Br)cc1 the results were DAX1 inh-1 2, hcDAF-12 act 11*, hgDAF12 agonist 16*, ssDAF-12 act 2.1*, DAX1 inh-2 3.9*, LXRb hcDAF ctr 1 and hcDAF12 conf 12*.
CN1CCN(c2ccc(C(=O)c3ccc(F)cc3)cc2)CC1 was read as DAX1 inh-1 2, hcDAF-12 act 8.9*, hgDAF12 agonist 12*, ssDAF-12 act -1, DAX1 inh-2 2, LXRb hcDAF ctr 1 and hcDAF12 conf 5.
O=C(C[n+]1ccc(C(=O)N/N=C/c2ccc(OCc3ccccc3)cc2)cc1)c1ccccc1 was read as DAX1 inh-1 0, hcDAF-12 act 7.5*, hgDAF12 agonist 5, ssDAF-12 act 0, DAX1 inh-2 0, LXRb hcDAF ctr 0 and hcDAF12 conf 2.
For Cc1ccc2cc(/C=N/Nc3nc4ccccc4[nH]3)c(Cl)nc2c1 the results were DAX1 inh-1 -1, hcDAF-12 act 13*, hgDAF12 agonist 11*, ssDAF-12 act 0.9*, DAX1 inh-2 2, LXRb hcDAF ctr 1 and hcDAF12 conf 15*.
`Cc1ccc(-c2csc3nc(-c4ccncc4)[nH]c(=O)c23)cc1` gave DAX1 inh-1 1, hcDAF-12 act -3, hgDAF12 agonist -3, ssDAF-12 act -2 and DAX1 inh-2 -1.
CCc1nc(SC)[nH]c(=O)c1C was read as DAX1 inh-1 0, hcDAF-12 act 2, hgDAF12 agonist 0, ssDAF-12 act 0 and DAX1 inh-2 0.
`Cn1c(=O)oc2cc(S(=O)(=O)N3CCN(CCO)CC3)ccc21` gave hcDAF-12 act -1, hgDAF12 agonist -1, ssDAF-12 act 0 and DAX1 inh-2 0.
CCc1ccc(-c2cn(C3CCCCC3)c(=S)[nH]2)cc1 was read as DAX1 inh-1 0, hcDAF-12 act 11*, hgDAF12 agonist 7, ssDAF-12 act 0, DAX1 inh-2 1, LXRb hcDAF ctr 0 and hcDAF12 conf 1.
CC1CCC2(CC1)CCN(CCCOC(=O)Nc1cccc(C(F)(F)F)c1)C2=O (centres undefined) was read as hcDAF-12 act -1, hgDAF12 agonist 1, ssDAF-12 act -1 and DAX1 inh-2 -3.
COc1cccc(CNc2nc3cc(-c4ccccc4CO)sc3c(=O)n2C)c1 was read as hcDAF-12 act 0, hgDAF12 agonist -2, ssDAF-12 act -2 and DAX1 inh-2 0.
Clc1ccccc1C1SCC2Nc3ccccc3CN21 (centres undefined) was read as DAX1 inh-1 1, hcDAF-12 act 7.1*, hgDAF12 agonist 5, ssDAF-12 act 0, DAX1 inh-2 1, LXRb hcDAF ctr 0 and hcDAF12 conf 7.1*.
Screening Cc1ccc2nc(-c3cc(-c4ccccc4)no3)cn2c1 returned DAX1 inh-1 -3, hcDAF-12 act 8.1*, hgDAF12 agonist 12*, ssDAF-12 act 1, DAX1 inh-2 2, LXRb hcDAF ctr 1 and hcDAF12 conf 4.
